Shown are actives, neighbours in structure and some others; about 2.4% of the full set was active somewhere.
Pol kappa inh: blocks human DNA polymerase kappa activity; Potency, µM (series often up to 107 µM), inactives show top-dose activity, negative = inhibition, usual class: inhibitors; AID 588579; Q9UBT6; purified Pol kappa, fluorescent DNA synthesis assay, 10 min; 400,000 tested, 0.53% active; further: on the % scale 0 is the no-effect control and ±100 the full control effect
Target sequence (Q9UBT6 whole entry, looked up): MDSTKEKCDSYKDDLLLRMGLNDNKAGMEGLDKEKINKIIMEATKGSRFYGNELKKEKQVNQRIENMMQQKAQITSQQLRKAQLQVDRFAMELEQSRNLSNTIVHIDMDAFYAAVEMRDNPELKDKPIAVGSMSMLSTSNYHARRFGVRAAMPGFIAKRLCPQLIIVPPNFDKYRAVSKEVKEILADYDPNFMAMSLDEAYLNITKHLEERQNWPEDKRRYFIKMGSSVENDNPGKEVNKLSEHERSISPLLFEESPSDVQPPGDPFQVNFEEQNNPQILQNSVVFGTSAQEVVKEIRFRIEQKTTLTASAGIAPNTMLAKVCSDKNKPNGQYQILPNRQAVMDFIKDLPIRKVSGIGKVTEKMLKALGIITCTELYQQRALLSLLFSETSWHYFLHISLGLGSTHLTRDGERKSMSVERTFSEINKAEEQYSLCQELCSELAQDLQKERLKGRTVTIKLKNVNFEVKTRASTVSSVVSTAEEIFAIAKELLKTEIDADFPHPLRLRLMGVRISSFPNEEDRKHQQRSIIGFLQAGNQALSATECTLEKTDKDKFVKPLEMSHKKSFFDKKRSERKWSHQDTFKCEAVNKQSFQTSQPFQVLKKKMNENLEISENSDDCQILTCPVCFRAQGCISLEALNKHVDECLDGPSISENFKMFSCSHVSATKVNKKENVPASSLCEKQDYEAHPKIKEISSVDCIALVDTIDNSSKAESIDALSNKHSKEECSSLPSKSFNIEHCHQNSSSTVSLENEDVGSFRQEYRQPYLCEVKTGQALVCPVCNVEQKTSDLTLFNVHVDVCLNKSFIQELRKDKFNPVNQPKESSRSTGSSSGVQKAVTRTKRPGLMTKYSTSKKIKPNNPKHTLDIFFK
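Pol kappa 10 nM + cpd, 15 min RT; start w/ substrate 50 nM final; fluorescence kinetic read, 0 and 10 min. Neg ctrl: buffer, no enzyme.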
FEN1 inhibitor: inhibitors of human flap endonuclease 1; AID 588795; Recombinant FEN1 flap cleavage, fluorescence, 15 min; Potency, µM (highest dose often 114 µM), inactives show at the highest dose activity change, negative = inhibition, actives largely listed as inhibitors; 390,000 tested, 0.35% active; P39748; further: on the % scale 0 is the no-effect control and ±100 the full control effect; nearly all actives have a fitted effect of over 65% in size
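Enzyme 10 nM, 15 min RT preincubation with compound; start with substrate 50 nM final; reads at 0 and 15 min; qHTS titration, four-parameter Hill fit.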
Pol beta inh: blocks human DNA polymerase beta activity; Pol beta primer extension/strand displacement, fluorescence kinetic; Potency, µM (highest dose often 114 µM), for inactives: at the highest dose activity change, negative = inhibition, usual class: inhibitors; 340,000 tested, 1.3% active; AID 485314; further: on the % scale 0 is the no-effect control and ±100 the full control effect
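Human Pol beta at 10 nM; strand-displacement substrate 50 nM final. Compound exposure 15 min at room temperature before start, reaction 10 min at room temperature.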
Tb PGK inh: T. brucei PGK inhibition; PGK/GAPDH coupled, Kinase-Glo luminescence, 60 min; P07378; Potency, µM (top dose mostly 57.5 µM), for inactives: at the highest dose activity change, negative = inhibition, actives largely listed as inhibitors; 380,000 tested, 0.043% active; further: on the % scale 0 is the no-effect control and ±100 the full control effect; nearly all actives have a fitted effect of over 60% in size
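Recombinant glycosomal PGK reaction used 1,3-bisphosphoglycerate generated in-well by GAPDH (100nM final) in 100mM TEA pH 7.6, 5mM MgCl2, 0.01% Tween-20. After 60 minutes at room temperature, ATP was read by Kinase-Glo Plus luminescence end-point.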
POLH inh: blocks human DNA polymerase eta activity. Q9Y253. recombinant Pol eta, fluorescent DNA replication assay. Potency, µM (series often up to 114 µM), without a hit: at the highest dose activity change, negative = inhibition, hits mostly inhibitors. 390,000 tested, 1.2% active; further: on the % scale 0 is the no-effect control and ±100 the full control effect
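Pol eta at 10 nM preincubated with compounds 15 min at room temperature; reaction started with fluorescent substrate (50 nM final) and read kinetically at 0 and 10 min.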
Pol iota inh: blocks human DNA polymerase iota activity; Q9UNA4; Pol iota fluorescent replication assay, 10 min; Potency, µM (titrated, usually from 115 µM), for inactives: at the highest dose activity, negative = inhibition, most hits filed as inhibitors; 390,000 tested, 1% active; AID 588590
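Fluorescent replication assay read twice, at 0 min and 10 min after adding 50 nM (final) substrate. Enzyme (10 nM) and compounds were first incubated 15 min at room temperature; enzyme-free buffer wells were negative controls.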
TbPGK inh: validation of Trypanosoma brucei phosphoglycerate kinase inhibitors; shares compounds with Pol kappa inh; TbPGK coupled GAPDH assay, Kinase-Glo luminescence; Potency, µM (titrated, usually from 57.5 µM), without a hit: top-dose activity change, negative = inhibition, most hits filed as inhibitors; 500 tested, 79% active; AID 686980; further: on the % scale 0 is the no-effect control and ±100 the full control effect; nearly all actives have a fitted effect of over 65% in size
Pol iota confirm: Human Pol iota inhibitor confirmatory assay; shares compounds with Pol kappa inh; Pol iota primer extension, TAMRA/BHQ fluorescence; Potency, µM, most hits filed as inhibitors; 1,500 tested, 77% active
Numbers without * were called inactive; i = inactive; ? = inconclusive; nt = no result given; ! = a repeat was not active; [ ] = remark or other dose. The call rests on the fitted dose curve; in most records, active means well fitted curve in the direction sought with a large enough effect; inconclusive means small, poorly fitted or top-dose-only effect, or another doubt; inactive means no such curve, though single readings can be large; an effect the other way counts as inactive or inconclusive. Potency means the concentration at half of the fitted maximal effect.

SMILES	Pol kappa inh	FEN1 inhibitor	Pol beta inh	Tb PGK inh	POLH inh	Pol iota inh	TbPGK inh	others
BrC(=C\c1ccccc1)/C=N/Nc1ccc2nncn2n1	-23%	?	?	-5%	50µM*	?	nt	Pol iota confirm=34*
Cc1ccc(NC(=O)C2CCC(CNS(=O)(=O)c3csc(C(N)=O)c3)CC2)cc1Cl (stereo unspecified)	-4%	22%	-1%	3%	-9%	8%	nt
O=C(O)CSCC(=O)Nc1ccc(-c2nc3ccccc3s2)cc1	-12%	-11%	?	?	45µM*	-1%	?
COc1ccc(CC(=O)NCC(c2cccs2)S(=O)(=O)c2ccc(Cl)cc2)cc1 (stereo unspecified)	-7%[60.1 µM]	-21%	7.9µM*	3.2µM*	-25%	-4%	6.5µM*
CCOc1ccc(NC(=O)Cn2cc(C(=O)c3ccc(CC)cc3)c(=O)c3cc(C)ccc32)cc1	-9%	-3%	?	-9%	50µM*	16%	nt	Pol iota confirm=?
COc1ccc(/C=C/c2nc3ccccc3n2C)cc1	-14%	-15%	0%	?	-1%	139%	4.1µM*
COc1cccc(CN2C(=O)c3ccccc3Sc3ccc(C(=O)NCCc4ccc(Cl)cc4)cc32)c1	-21%	-14%	2%	-5%	-24%	?	nt
N/C(=N\OC(=O)c1ccccc1)c1ccccn1	-1%	0%	21%	?	-19%	9%	10µM*
O=S1(=O)CCOC[C@H](c2ccccc2)N1Cc1ccc(Cl)cc1Cl	-10%	-27%	nt	nt	nt	-4%	nt
Cc1cc(Cl)ccc1OCC(=O)N1CCC(c2nc3ccccc3o2)CC1	-5%	-8%	-2%	-8%	-17%	19%	nt
O=C(CSc1nnc(Nc2ccccc2)s1)NCc1ccco1	-1%	-1%	16%	6%	-7%	?	nt
Cc1csc(NC(=O)c2cn3ccccc3n2)n1	-10%	-4%	?	?	-5%	9%	18µM*
c1cc2c(cc1C1=NNC(=NC3CC3)SC1)OCCO2	-20%	14%	-10%	13µM*	0%	?	9.2µM*
COc1ccc(CCNC(=O)c2cc3c(=O)n(C)c4cc(Cl)ccc4c3s2)cc1OC	8%	-2%	56%	-6%	3%	-8%	nt
O=C(N/N=C1\CCc2ccccc21)c1ccccc1Cl	-13%	2%	15%	-5%	-16%	50%	nt
C[C@H](Cc1ccccc1)Nc1ncnc2c1ncn2[C@@H]1O[C@H](CO)[C@H](O)[C@H]1O	nt	nt	18%[57.1 µM]	nt	-2%[57.1 µM]	11%[58.9 µM]	nt
O=C(O)CCN1CC2([N+](=O)[O-])CC=C(OCCO)C([N+](=O)[O-])(C1)C2 (stereo unspecified)	-4%	2%	0%	-2%	-6%	?	nt
c1ccc2nc(-c3nc4ccccc4o3)ccc2c1	-11%	-11%	0%	?	-3%	16%	18µM*
Cc1nn(C(C)C(=O)NCc2ccccc2F)c(=O)c2nn(-c3ccccc3)c(C)c12 (stereo unspecified)	-11%	-2%	-24%	2%	-19%	42%	nt
Clc1ccccc1Nc1nnc(-c2ccncc2)s1	-1%	-2%	0%	?	4%	5%	15µM*
Cc1ccsc1/C=C1\CCc2ccccc2C1=O	-3%	-10%	-26%	?	2%	7%	15µM*
CC(=O)Nc1cccc(-c2nnc(SCC(=O)c3cc([N+](=O)[O-])ccc3Cl)o2)c1	-11%	-2%	0%	3%	-5%	-7%	nt
Cc1ccc2nc(N/N=C/c3ccco3)cc(C)c2c1	1%	-10%	-15%	-2%	-15%	5%	nt
COc1ccc(C(=O)N(Cc2ccc(C(C)C)cc2)C2CCS(=O)(=O)C2)cc1 (stereo unspecified)	?	1%	-3%	15%	-16%	-1%	nt
CC1CCCC(C)N1C(=O)COC(=O)c1cc([N+](=O)[O-])ccc1N1CCOCC1 (stereo unspecified)	0%	3%	nt	-2%	-8%	4%	nt
SMILES	Pol kappa inh	FEN1 inhibitor	Pol beta inh	Tb PGK inh	POLH inh	Pol iota inh	TbPGK inh	others
CCc1nc2sc3ccccc3c(=O)c2c(=O)n1Cc1ccco1	50µM*	?	20µM*	-21%	32µM*	16µM*	nt	Pol iota confirm=?
Cc1ccc2nc(-c3ccc(C)o3)c(Nc3ccc(Cl)cc3)n2c1	-4%	8%	nt	nt	nt	58%	nt
Cc1c(N2C(=O)c3ccc(Br)cc3C2=O)c(=O)n(-c2ccccc2)n1C	-4%	7%	?	3%	-7%	21%	nt
COC(=O)[C@@H]1CC2=CC(=O)CC[C@]2(C)[C@@]23O[C@@H]2C[C@@]2(C)[C@H](CC[C@@]24CCC(=O)O4)[C@@H]13	-15%[60.1 µM]	nt	nt	nt	nt	nt	nt
CCN(CC)c1ccc2nc3ccccc3[n+](CC)c2c1	-35%	?	?	?	?	?	33µM*
C#Cc1ccc(C(=O)NCc2ccc(N3CCCC3=O)cc2)cc1	?	-8%	18µM*	-6%	16µM*	?	nt	Pol iota confirm=42*
O=[N+]([O-])c1ccc(O/N=[N+](\[O-])N2CCCC2)c([N+](=O)[O-])c1	-18%	1%	nt	nt	nt	?	nt
CCOc1ccc(CCNC(=O)c2nnn(CC(=O)Nc3ccc(OC)cc3)c2N)cc1OCC	-5%	-7%	16%	-9%	-5%	25%	nt
COc1ccc(-c2nc3cnc(N4CCN(C)CC4)nc3n(CCc3ccccc3)c2=O)cc1	-3%[60.1 µM]	nt	nt	nt	nt	nt	nt
Cc1nnc(-c2cccc(Br)c2)c2cn(-c3ccc(Br)cc3)nc12	?	?	17%	-5%	?	-25%	nt
COc1ccc(C(=O)/C=C2\Sc3ccccc3N2C)cc1	-8%	?	-12%	-5%	3%	44%	nt
O=C(CCN1C(=O)/C(=C/c2ccc(Cl)cc2)SC1=S)Nc1cccc(C(=O)O)c1	-15%	?	-10%	?	89µM*	50%	nt	Pol iota confirm=?
C(=C\c1nc2ccccc2[nH]1)/c1ccccc1	-20%	-5%	4%	?	-2%	6%	16µM*
Cc1cc(=O)oc2cc(OCC(=O)N/N=C/c3ccccc3O)ccc12	-8%	0%	3.2µM*	-1%	18µM*	29%	nt	Pol iota confirm=?
Cc1ccc(C(=O)O/N=C(\N)c2ccccn2)cc1	-9%	-14%	-2%	25µM*	-8%	30%	6.5µM*

Screening results from PubChem.
